HT1080 IDH1KD tx: qHTS for induction of synthetic lethality in tumor cells producing 2HG: qHTS for the HT-1080-IDH1KD cell line. AID 686971, 2013. 360,000 compounds, 2% hits. Potency, µM (series often up to 46.1 µM), inactives show at the highest dose activity, negative = toxicity, actives largely listed as cytotoxic. HT-1080 IDH1 knockdown viability, ATP luminescence, 48 h;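 further: potency means the concentration at half of the fitted maximal effect; 0% = DMSO wells and -100% = cell-free medium wells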
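Luminescent ATP read-out (CellTiter-Glo, 10 min at room temperature) after 48 h compound exposure at 37 °C gave viability of IDH1-knockdown HT-1080 cells. Activity was normalised to DMSO and cell-free wells, then fitted as concentration-response curves.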
DT40 TDP1 no CPT: qHTS for Inhibitors of human tyrosyl-DNA phosphodiesterase 1 (TDP1): qHTS in cells in absence of CPT; DT40 Tdp1-/- hTDP1 cells, no CPT, ATP luminescence, 48 h; Potency, µM (top dose mostly 46.2 µM), inactives show top-dose activity change, negative = growth inhibition, actives largely listed as inhibitors; 420,000 compounds, 15% hits; AID 686978, 2013; further: potency means the concentration at half of the fitted maximal effect; nearly all actives have a fitted effect of over 55% in size
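Cells were dispensed at 400 per well, compounds added by pin tool, plates incubated ≥48 hr at 37 °C, then CellTiter-Glo added for 30 min at room temperature before luminescence reading. Line: DT40 Tdp1-/- complemented with hTDP1; camptothecin omitted.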
TDP1 cell CPT: qHTS for Inhibitors of human tyrosyl-DNA phosphodiesterase 1 (TDP1): qHTS in cells in presence of CPT; chicken DT40 Tdp1-/-;hTDP1 cells + 20 nM CPT, ATP luminescence, 48 h; Potency, µM (titrated, usually from 46.2 µM), inactives show at the top dose activity change, negative = growth inhibition, hits mostly inhibitors; 420,000 compounds, 12% hits; AID 686979, 2013; further: potency means the concentration at half of the fitted maximal effect; nearly all actives have a fitted effect of over 55% in size
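Chicken DT40 Tdp1-/- cells stably complemented with human TDP1 were seeded at 400 cells/well in medium containing 20 nM camptothecin, exposed to pin-transferred compounds, and grown at 37 °C for at least 48 hr. Viability was read as ATP luminescence.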
IL1B secr inh: qHTS for Inhibitors of Inflammasome Signaling: IL-1-beta AlphaLISA Primary Screen; 360,000 compounds, 4.7% hits; activity change, % at 57.5 µM; THP-1 LPS/ATP IL-1B secretion, AlphaLISA, 16 h; stronger effect = lower value; in the data active means activity change below about -50%; inconclusive means mostly about -30% to -49%
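THP-1 cells pretreated 1 hr with compounds (up to 57.5 uM final), then stimulated with LPS (250 ng/mL final) plus ATP (1.25 mM final); secreted IL-1B measured by AlphaLISA after 16 hr, decreased signal indicating inhibition.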
HT1080-NT tox: qHTS for induction of synthetic lethality in tumor cells producing 2HG: qHTS for the HT-1080-NT fibrosarcoma cell line. 360,000 compounds, 1.6% hits. Potency, µM (highest dose often 46.1 µM), for inactives: at the highest dose activity, negative = less viability, hits mostly cytotoxic. HT-1080-NT fibrosarcoma viability, CellTiter-Glo ATP luminescence, 48 h;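 further: NT is the 2HG producing partner of a matched IDH1 knockdown line; potency means the concentration at half of the fitted maximal effect; 0% = DMSO-treated cells and -100% = media-only wells without cells; nearly all actives have a fitted effect of over 55% in size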
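Viability by CellTiter-Glo luminescence after 48 h compound exposure at 37C of HT-1080-NT cells (750/well, RPMI, 5% FBS). % activity scaled between DMSO wells and medium-only wells, then curve-fitted and categorized by curve class.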
* marks the source's active call; other numbers are inactive results; ? = inconclusive; . = no result shown; [ ] = dose if it differs, or a comment. Compounds with a hit are over-represented: about 19% of the library has one in this group of screens. Unless noted, the call rests on the fitted dose curve; in most records, active means well fitted curve in the direction sought with a large enough effect; inconclusive means small, poorly fitted or top-dose-only effect, or another doubt; inactive means no such curve, though single readings can be large; an effect the other way counts as inactive or inconclusive. Unless noted, on the % scale 0 is the no-effect control and ±100 the full control effect.

SMILES	HT1080 IDH1KD tx	DT40 TDP1 no CPT	TDP1 cell CPT	IL1B secr inh	HT1080-NT tox
COc1ccc(C(=O)Nc2sc3c(c2C#N)CCN(C(C)=O)C3)cc1	5.8µM*	4.11µM*	3.26µM*	-25.4	8.2µM*
COc1ccc(C(=O)NC(Cc2c[nH]c3ccccc23)C(=O)O)cc1 (centres undefined)	9.1%	6.1%	-4.2%	8.9	8.6%
N#CC1=C(N)Nc2ncnn2C1c1ccc(F)cc1 (centres undefined)	11.3%	-8.4%	4.8%	-11.0	12.8%
Cn1cc(-c2nc3cnc(Oc4cccc(Cl)c4)nc3n(C3CC3)c2=O)c2ccccc21	.	2.0%	-121.5%	.	.
COCCNC(=O)c1[nH]c(C(F)(F)F)nc1-c1ccccc1	3.0%	3.7%	-1.0%	8.2	3.0%
CCOC(=O)Cc1csc(NC(=O)c2cc(-c3ccncc3)nc3ccccc23)n1	-9.6%	?	16.4µM*	30.1	12.8%[9.24 µM]
CC(=O)Nc1ccc(NC(=O)c2ccc(CSc3ccccc3)o2)cc1	6.8%	-27.4%	1.0%	?	10.2%
O=C(Nc1cccc(Cl)c1)C1CCCN(c2ncnc3c2nc2n3CCCCC2)C1 (centres undefined)	.	?	5.17µM*	.	.
COc1ccc(OC)c(-n2c(SCC(=O)N3CCc4ccccc43)nc3c(c2=O)SCC3)c1	2.0%	?	?	?	3.6%
O=C(CSc1nc2ccccc2s1)N1c2ccccc2Sc2ccc(C(F)(F)F)cc21	-13.3%	14.6µM*	?	29.1	-2.3%
O=C1c2ccccc2C(=O)N1CCN1CCOCC1	0.0%	-7.6%	21.8%	-26.8	-1.8%
CCC1(C2CCN(C(=O)c3ccc(C)c(C)c3)CC2)NC(=O)N(CCc2scnc2C)C1=O (centres undefined)	.	-22.6%	-4.5%[9.04 µM]	.	.
Cc1ccc(N=Nc2c(N)nn(-c3ccccc3)c2N)cc1	9.2µM*	4.61µM*	3.66µM*	0.0	10.3µM*
COc1cc(C(c2nnnn2C(C)(C)C)N2CCN(c3nc4ccccc4s3)CC2)ccc1O (centres undefined)	13.7%	11.6µM*	14.6µM*	7.0	7.8%
CN(C)c1ccc(C=c2c3cc([N+](=O)[O-])ccc3n3c2cc(-c2ccccc2)[n+]3C)cc1	10.3µM*	2.59µM*	2.91µM*	-115.0*	?
CCOC(=O)c1nn(-c2ccccc2C)c(=O)c2c(N)scc12	-8.4%	?	?	-8.2	-6.4%
COc1ccc(Cl)cc1NC(=O)CN1CCc2ccccc2C1	9.2%	-4.0%	-29.6%	-81.1*	-12.0%
O=S1(=O)CCOC[C@H](Cc2ccccc2)N1Cc1ccc(Cl)cc1	7.2%	?	?	11.9	0.2%
CC(C)CCN(C(=O)c1csnn1)C(C(=O)NC1CCCC1)c1ccc(F)cc1 (centres undefined)	-2.4%	-29.0%	-16.2%	-63.3*	-24.7%
O=C(Nc1ccc(Cl)c(C(F)(F)F)c1)C1Cc2c(-c3ccc4c(c3)OCO4)ccnc2O1 (centres undefined)	20.6µM*	?	23.1µM*	-2.6	?
O=C(/C=C/c1ccc(OC2CSC2)cc1)c1ccccc1	?	18.4µM*	18.4µM*	-10.8	?
Cc1cc(C)cc(N(CCC(=O)O)S(=O)(=O)c2ccc(Cl)cc2)c1	16.5%	10.4%	4.2%	18.3	22.7%
CCN(CC)c1c(C)nc2ccc(C(=O)Nc3cc(-c4ccccc4)ccc3OC)cn12	?	18.4µM*	?	?	?
O=C(NCc1cccnc1)c1cc(C2CCCCN2S(=O)(=O)c2cccs2)on1 (centres undefined)	2.9%	-22.5%	-19.5%	-5.1	-1.7%
CCOc1ccc(CCNC(=O)c2cc3cccc4c3n2CCS4)cc1	.	?	9.2µM*	.	.
SMILES	HT1080 IDH1KD tx	DT40 TDP1 no CPT	TDP1 cell CPT	IL1B secr inh	HT1080-NT tox
COCC(=O)N1CCC[C@@]2(CCN(Cc3ccccc3)C2)C1	.	-5.7%	-8.9%	.	.
O=c1[nH]c2cccc(Cl)c2n(CCNc2ncc(C(F)(F)F)cc2Cl)c1=O	?	?	?	-28.9	23.1µM*
O=C(CN1CCOCC1)N1CCc2ccccc2C(c2ccccc2)C1 (centres undefined)	3.2%	?	-21.0%	9.5	2.5%
Cc1cc(-c2nsc(=O)o2)c(S(C)(=O)=O)s1	-4.9%	16.4µM*	20.6µM*	0.0	-2.0%
COc1ccc(Cn2c(CNC(=O)Cc3ccc(OC)c(OC)c3)nc3cccnc32)cc1	.	-25.2%	-19.1%	.	.
CC1=C(C(=O)N(C)C)CC(CC(=O)NCCCN(C)C)C(=O)N1CCCN1CCCC1=O (centres undefined)	16.8%	22.8%	8.0%	-7.2	21.3%
Cc1cc(Cl)ccc1C(=O)C1CCCN(C(=O)c2ccoc2)C1 (centres undefined)	-8.6%	14.6µM*	?	-6.8	-12.4%
O=[N+]([O-])c1ccc(Cl)c(CN2CCN(c3ncc(Cc4ccccc4)cn3)CC2)c1	-21.7%	16.4µM*	23.1µM*	14.8	-19.9%
COc1ccc(CCNC(=O)CSc2nc(=O)[nH]c3c2CCC3)cc1OC	4.3%	6.0%	22.4%	19.0	11.9%
CCC(Oc1ccccc1)C(=O)Nc1ccc(OCc2cc(=O)n3ccc(C)cc3n2)cc1 (centres undefined)	.	18.4µM*	?	.	.
Cc1ccc(-c2nnc(COC(=O)c3cccs3)o2)cc1	23.2%	20.1%	-0.4%	-1.9	27.9%
O=c1c2c([nH]c3ccc(Br)cc13)CCCC2	-3.3%	?	23.1µM*	-9.6	0.8%
CCc1cccc(CC)c1NC(=S)NCc1ccc2c(c1)OCO2	-2.3%	18.4µM*	23.1µM*	-10.4	-1.9%
COCCn1c(=O)[nH]c2cc(C(=O)NCCN3CCN(c4ccc(OC)cc4)CC3)ccc2c1=O	-0.9%	?	-27.4%	15.3	1.0%
Cc1cccc(NC(=S)N/N=C/c2ccc(Cl)c([N+](=O)[O-])c2)c1	-9.6%	?	?	-1.1	?
COc1ccc(NC(=O)C2CCCN2C(=O)NC2CCCCC2)c(OC)c1 (centres undefined)	?	-2.4%	-7.7%	5.1	16.5%

Screens as filed in PubChem.
